A selection: hits, their analogues and other compounds. The true share with any hit is near 4.2%.
esBAF inh = blocks esBAF chromatin remodeling in mouse ES cells; Bmi1-luciferase knock-in reporter, 24 h; 100% = twice the neutral-well signal; reporter increase, % at 12.5 µM; hit rate 2% among 350,000; AID 602393; in the data active = activation above about 40%;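 also: 0% = median of the plate's neutral control wells and 100% = double that signal; a rise in the Bmi1 reporter signal indicates esBAF inhibition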
AHR act = human AHR activation. hit rate 2.5% among 320,000. AHR-responsive luciferase reporter cells, luminescence. AID 2796. activation, % at 5 µM. P35869; in the data active = activation above about 47%;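 also: 0% = vehicle wells and 100% = reference agonist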
Target sequence (P35869 whole entry, looked up): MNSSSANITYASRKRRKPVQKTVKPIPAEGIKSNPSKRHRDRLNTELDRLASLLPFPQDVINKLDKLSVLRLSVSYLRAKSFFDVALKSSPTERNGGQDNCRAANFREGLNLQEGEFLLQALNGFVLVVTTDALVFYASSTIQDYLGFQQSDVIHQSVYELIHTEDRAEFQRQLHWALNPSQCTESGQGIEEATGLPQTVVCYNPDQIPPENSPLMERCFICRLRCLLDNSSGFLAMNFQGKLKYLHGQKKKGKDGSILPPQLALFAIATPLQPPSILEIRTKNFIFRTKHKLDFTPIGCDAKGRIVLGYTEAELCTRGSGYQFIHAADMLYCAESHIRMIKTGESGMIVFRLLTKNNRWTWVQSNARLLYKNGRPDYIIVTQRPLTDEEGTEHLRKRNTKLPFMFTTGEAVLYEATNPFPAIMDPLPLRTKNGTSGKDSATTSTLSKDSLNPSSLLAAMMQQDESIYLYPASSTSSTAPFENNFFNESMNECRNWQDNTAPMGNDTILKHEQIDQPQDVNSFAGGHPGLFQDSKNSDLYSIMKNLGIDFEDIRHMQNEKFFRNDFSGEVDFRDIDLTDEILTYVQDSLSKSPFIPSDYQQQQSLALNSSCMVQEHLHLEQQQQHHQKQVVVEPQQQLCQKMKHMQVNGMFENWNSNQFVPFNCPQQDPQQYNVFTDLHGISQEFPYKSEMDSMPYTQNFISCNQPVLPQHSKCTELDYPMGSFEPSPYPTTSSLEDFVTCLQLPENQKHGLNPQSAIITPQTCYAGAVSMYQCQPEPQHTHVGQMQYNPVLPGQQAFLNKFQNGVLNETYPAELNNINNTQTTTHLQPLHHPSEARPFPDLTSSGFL
Wnt act = activates Wnt/beta-catenin signaling in a reporter cell assay; hit rate 1.2% among 300,000; activation, % at 9.35 µM; AID 743398; activator, plate reader; in the data active = activation above about 30%, passing the limit was not always enough;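 also: 0% = neutral control wells and 100% = positive control wells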
FXN GAA850 act = activators of GAA850 frataxin (FXN) promoter | HEK293 lucGAA850 FXN promoter luciferase reporter, 24 h; percent of 10 µM SAHA response | activation, % at 6 µM | hit rate 0.56% among 360,000;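 active = activation above the average of all compounds screened plus 3 SD, cutoff fixed separately per campaign, cut at about 7.5% in these data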;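 also: 0% = DMSO wells and 100% = 10 µM SAHA wells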
MITF TRPM1 HTS = increases MITF-driven TRPM1 promoter luciferase signal | SK-MEL-5 TRPM1-promoter luciferase, 24 h; % of positive control, neutral wells = 0 | activation, % at 12.5 µM | hit rate 0.75% among 300,000;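 active = mean activation of at least 80% with every replicate also reaching 80%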;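 also: 0% = neutral control wells and 100% = parthenolide positive control wells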
AHR act cf = confirmation of human aryl hydrocarbon receptor activators. human cells, AHR-responsive luciferase reporter, luminescence. shares compounds with AHR act. activation, % at 9 µM. hit rate 87% among 2,300; in the data active = activation above about 49%;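 also: HepG2 hepatoma cells carrying a DRE-driven firefly luciferase reporter; 0% = vehicle wells and 100% = reference agonist wells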
PXR counter = counter-screen for AHR activators: human PXR activators. shares compounds with AHR act. hit rate 88% among 2,300. cell-based PXR reporter, luciferase luminescence. AID 434939. activation, % at 11.6 µM; in the data active = activation above about 11%;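 also: human hepatoma DPX-2 cells expressing full-length human PXR; 0% = DMSO and 100% = reference agonist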
* = called active by the depositor; u = inconclusive; x = not tested or not shown; + = active, no number.

SMILES | esBAF inh | AHR act | Wnt act | FXN GAA850 act | MITF TRPM1 HTS | AHR act cf | PXR counter
COc1ccccc1NCC(=O)N/N=C(\C)c1ccc(Br)s1 | 1.8 | 36.9 | -7.5 | 0.9 | 2.4 | x | x
CCC(=O)Nc1ccc(Cl)c(NC(=O)c2cccc(OC)c2)c1 | -4.1 | -4.3 | -1.6 | 1.5 | 5.8 | x | x
O=C(N/N=C/c1oc(O)c2ccccc12)c1ccccc1O | 18.3 | 10.7 | x | 0.9 | -7.7 | x | x
C[C@H](CO)N1C[C@H](C)[C@@H](CN(C)S(=O)(=O)c2ccccc2)Oc2ncc(/C=C/c3ccccc3)cc2C1=O | 7.3 | x | x | x | x | x | x
Cc1ccc(S(=O)(=O)N[C@H]2CC[C@H](CCn3cc(-c4cccc(F)c4)nn3)O[C@@H]2CO)cc1 | -10.4 | x | x | x | x | x | x
CCOC(=O)c1ccc(Cl)c(NC(=O)c2cccnc2)c1 | x | -1.0 | x | x | x | x | x
Cc1cc(C)nc(SCC(=O)N/N=C\C(Br)=C\c2ccccc2)n1 | x | 3.2 | 0.0 | 0.1 | -11.9 | x | x
c1ccc2c(c1)oc1c(Nc3ccc4c(c3)OCCO4)ncnc12 | 28.0 | 95.3* | -2.3 | 2.0 | 36.5 | 109.7* | 18.6*
O=C(/C=C\c1cccs1)c1c(O)ccc2ccc(=O)oc12 | x | 84.8* | x | 2.1 | -7.1 | 97.0* | x
Cc1ccc(OCCNC(=O)C2CC(=O)N(Cc3ccccc3)C2)cc1 (stereo unspecified) | -2.5 | -0.4 | 0.8 | 1.4 | -2.5 | x | x
Cc1[nH]c2ccccc2c1/C=N/NC(=O)CNC(=O)c1cccs1 | x | 9.4 | 0.0 | -0.6 | x | x | x
CCCc1nn(C)c(C(=O)Nc2ccc(Cl)cc2)c1Cl | x | 88.3* | -1.8 | 1.8 | 17.1 | 126.3* | 24.5*
Cc1ccc(NCc2ccccc2OCc2ccccc2F)cc1 | -2.2 | 106.3* | x | 2.5 | 13.7 | 81.8* | 36.4*
CC(=O)N1[C@H](CN(C(=O)c2ccccc2)C(C)C)[C@H](c2ccccc2)[C@@H]1CO | 3.2 | x | x | x | x | x | x
C[C@H](CO)N1C[C@H](C)[C@@H](CN(C)Cc2ccncc2)Oc2ccc(NS(=O)(=O)c3cccs3)cc2CC1=O | 4.2 | x | x | x | x | x | x
Cc1nc2sc3c(c2c(=O)o1)CCCC3 | 2.5 | 11.6 | x | -0.1 | -14.9 | x | x
COc1ccc(-c2nc(C#N)c(NCc3ccco3)o2)cc1 | 39.3 | 45.2 | 13.9 | 5.1 | 29.9 | x | x
Cc1ccc(OCCOc2ccc(Br)cc2/C=N\NC(N)=O)cc1 | -0.2 | 92.5* | -5.1 | 2.5 | 14.9 | 27.0 | 5.9
Cc1cccc(-c2ccc([C@@H]3[C@@H](CO)N4CCCCN(C(=O)NC(C)C)C[C@@H]34)cc2)c1 | -2.2 | x | x | x | x | x | x
O=C(Nc1cccc(-c2csc(Nc3ccc(Cl)cc3)n2)c1)c1cccc(C(F)(F)F)c1 | 20.4 | 106.2* | -18.4 | 0.8 | 6.2 | 36.8 | 24.9*
Cn1c(=O)n(C)c2cc(NC(=O)c3cccc([N+](=O)[O-])c3)c(Br)cc21 | x | 101.0* | -1.7 | 1.0 | -14.6 | 101.5* | 9.8
COc1ccccc1N1CCN(C(=O)CCC(=O)N2CCN(c3ccccc3OC)CC2)CC1 | -4.4 | 2.7 | -1.8 | -3.0 | -10.6 | x | x
CCc1cccc2c(C(=O)COC(=O)c3ccccc3)c[nH]c12 | x | 0.1 | -1.9 | 4.0 | 73.0 | x | x
N#Cc1ccc(C(=O)Nc2cc(S(=O)(=O)Nc3ccc(Cl)cc3)ccc2N2CCCCC2)cc1 | x | 104.9* | x | 1.4 | -0.8 | 57.7* | 119.1*
O=C(N/N=C/c1ccc(-n2ccnc2)cc1)c1cccs1 | -30.8 | 96.9* | 17.8 | 4.1 | 62.4 | 64.7* | 22.8*
SMILES | esBAF inh | AHR act | Wnt act | FXN GAA850 act | MITF TRPM1 HTS | AHR act cf | PXR counter
CCc1nc2oc3cc(OC)ccc3c(=O)c2c(=O)n1Cc1ccccc1 | 8.0 | 15.4 | -2.8 | -0.8 | 10.3 | x | x
Cn1cccc1/C=C1\SC(=S)N(Nc2ccccc2)C1=O | x | 2.3 | 14.6 | 1.5 | x | x | x
C/C=C/c1ccc2c(c1)O[C@H](CN(C)Cc1ccc(F)cc1)[C@@H](C)CN([C@@H](C)CO)S2(=O)=O | -0.8 | x | x | x | x | x | x
CC(=O)c1c(C)[nH]c(C(=O)Nc2ccc(Cl)c(S(=O)(=O)N(C)C)c2)c1C | x | 80.6* | 9.9 | 3.0 | 40.6 | 83.3* | 53.2*
Oc1c(C=NCc2ccc(F)cc2)[nH]c2ccc(Br)c(Cl)c12 | x | 81.2* | x | x | x | 85.5* | 31.1*
C[C@@H]1CN([C@H](C)CO)C(=O)c2cccc(N(C)C)c2O[C@H]1CN(C)Cc1ccc(C(=O)Nc2ccccc2N)cc1 | -3.5 | x | x | x | x | x | x
COc1ccc(S(=O)(=O)Nc2ccc3c(c2)C(=O)N([C@H](C)CO)C[C@H](C)[C@@H](CN(C)C(=O)NC(C)C)OCCCC[C@@H](C)O3)cc1 | -1.4 | x | x | x | x | x | x
O=C1N=c2ccc(Br)cc2=C1c1sc(=S)n(NS(=O)(=O)c2ccccc2)c1O | x | 82.9* | -7.2 | 1.6 | 4.1 | 20.3 | 23.3*
CCN(/N=C/C=C/c1ccccc1)c1cc(=O)n(C)c(=O)[nH]1 | x | 132.1* | 6.3 | 0.6 | 0.3 | 33.3 | 8.2
Cc1ccc(C(=O)Nc2cccc(C(F)(F)F)c2)cc1Nc1ncnc2nc[nH]c12 | -3.6 | 83.7* | -7.5 | 3.1 | x | 39.1 | 30.0*
CCCCc1cc2c(c(NC(C)=O)n1)c(=O)oc1ccccc12 | x | 94.5* | x | x | x | 98.7* | x
Nc1nc(-c2ccccc2)nc(-c2ccccc2O)n1 | -7.3 | 83.9* | 14.6 | 3.9 | -10.9 | 106.6* | 13.3*
Fc1ccccc1CNc1nc(-c2cccnc2)nc2ccccc12 | -4.9 | 84.5* | 0.9 | 0.3 | -14.8 | 23.6 | 102.7*
COc1ccc(N2CCN(c3cc(C)c4ccc(C)cc4n3)CC2)cc1 | 8.5 | 100.3* | -1.4 | 5.4 | -15.0 | 109.7* | 18.1*
COc1ccc(N2CCN(c3cc(C)c4cccc(C)c4n3)CC2)cc1 | -8.9 | 129.3* | -3.4 | 1.8 | 1.7 | 94.7* | 12.8*
CCC(C)C(=O)Nc1nc(C)c(-c2csc(Nc3ccccc3OC)n2)s1 (stereo unspecified) | 0.8 | 109.9* | -6.0 | -0.6 | 1.4 | 84.6* | 51.0*
Cc1ccc(NC(=S)c2ccncc2)cc1 | 20.9 | 4.5 | 0.6 | 1.0 | 2.2 | x | x
CCN(CC)S(=O)(=O)c1cccc(C(=O)Nc2ccc3c(c2)OCO3)c1 | x | 165.2* | -1.8 | -0.3 | u | 102.8* | 134.0*
CC(=O)NS(=O)(=O)c1ccc(NC(=O)/C=C/c2cn(-c3ccccc3)nc2-c2ccccc2)cc1 | x | -0.6 | -1.8 | -10.3 | 0.8 | x | x
COc1ccc(NC(=O)Nc2ccc3c(c2)C(=O)N([C@H](C)CO)C[C@@H](C)[C@@H](CN(C)C(=O)NC2CCCCC2)O3)cc1 | -3.1 | x | x | x | x | x | x
C/C(=N/NC(=S)Nc1cccc(C)c1)c1cccc([N+](=O)[O-])c1 | x | 105.8* | -0.8 | 1.4 | 14.3 | 83.2* | 100.1*
CNC[C@@H]1Oc2ccc(NC(=O)Nc3ccc(F)cc3)cc2CC(=O)N([C@H](C)CO)C[C@@H]1C | -3.0 | x | x | x | x | x | x
Cc1cccc(NN=C2c3ccccc3-c3ccccc32)c1 | x | 87.7* | 1.3 | 2.0 | -2.8 | 115.4* | 21.6*
Cc1nc(SCc2nc3ccc(Br)cc3[nH]2)c2oc3ccccc3c2n1 | -3.7 | 13.4 | 0.2 | 1.1 | 15.1 | x | x

Bioassay records as filed in PubChem.
